# Bioassay records (PubChem)
# TDP1 cell noCPT – qHTS for Inhibitors of human tyrosyl-DNA phosphodiesterase 1 (TDP1): qHTS in cells in absence of CPT; DT40 Tdp1-/- hTDP1 cells, no CPT, ATP luminescence, 48 h; AID 686978, 2013; Potency, µM (titrated, usually from 46.2 µM), without a hit: at the highest dose activity change, negative = growth inhibition, hits mostly inhibitors; hit rate 15% among 420,000; further: potency means the concentration at half of the fitted maximal effect; on the % scale 0 is the no-effect control and ±100 the full control effect; nearly all actives have a fitted effect of over 55% in size
#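 Chicken DT40 Tdp1-/- cells complemented with human TDP1, screened without camptothecin (DMSO vehicle only), 400 cells/well. Compounds pin-transferred, cells incubated at 37 °C for at least 48 hr. Growth read as ATP-dependent luminescence (CellTiter-Glo, 30 min at RT).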
# IL1B secr inh – inflammasome signaling inhibition, IL-1 beta readout; activity change, % at 57.5 µM; THP-1 LPS/ATP IL-1B secretion, AlphaLISA, 16 h; stronger effect = lower value; hit rate 4.7% among 360,000; AID 743279; in the data active means activity change below about -50%; inconclusive means mostly about -30% to -49%; further: on the % scale 0 is the no-effect control and ±100 the full control effect
#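 Secreted IL-1B measured by AlphaLISA bead assay after 16 h compound exposure of THP-1 cells; compounds (final up to 57.5 uM) added 1 h before LPS (250 ng/mL) and ATP (1.25 mM) stimulation; lower signal means less secretion.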
# DT40 TDP1 CPT – growth inhibition of DT40 Tdp1-/-;hTDP1 cells with camptothecin (screen for TDP1 inhibitors); chicken DT40 Tdp1-/-;hTDP1 cells + 20 nM CPT, ATP luminescence, 48 h; hit rate 12% among 420,000; Potency, µM (highest dose often 46.2 µM), without a hit: at the top dose activity change, negative = growth inhibition, actives largely listed as inhibitors; further: potency means the concentration at half of the fitted maximal effect; on the % scale 0 is the no-effect control and ±100 the full control effect; nearly all actives have a fitted effect of over 55% in size
#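 Chicken DT40 Tdp1-/- cells complemented with human TDP1, 400 cells/well, exposed to compounds plus 20 nM camptothecin for at least 48 h at 37 C; viability read as ATP content by CellTiter-Glo luminescence.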
# ClpP mod – qHTS Assay for Activators of ClpP; ATP-dependent Clp protease proteolytic subunit (Bacillus subtilis (strain 168)), P80244; purified B. subtilis ClpP, FRET peptide cleavage, 20 min; Potency, µM (titrated, usually from 57.5 µM), inactives show top-dose activity change, negative = active; hit rate 1.9% among 340,000; AID 651965, 2013; active means well fitted falling curve with a large enough effect; inconclusive means small, poorly fitted or top-dose-only effect; inactive means no such curve, though single readings can be large or run the other way; further: potency means the concentration at half of the fitted maximal effect; the source files actives as falling curves though it sought activators and does not explain the sign; nearly all actives have a fitted effect of over 65% in size
# Target sequence (P80244 whole entry, looked up): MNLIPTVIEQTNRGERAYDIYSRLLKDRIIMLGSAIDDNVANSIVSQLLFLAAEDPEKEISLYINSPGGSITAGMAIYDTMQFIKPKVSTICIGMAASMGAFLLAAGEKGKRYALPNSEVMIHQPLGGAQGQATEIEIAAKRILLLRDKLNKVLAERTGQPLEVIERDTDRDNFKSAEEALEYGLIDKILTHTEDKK
#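 ClpP 10 microg/mL final, pH 8 Tris/KCl buffer with BSA, glycerol, Tween-20; compound pinned in; FRET-FV substrate; RT 20 min; Ex320/Em430; ΔFRET vs ADEP 5.8 microM, DMSO, no enzyme.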
# D3 ag – activates the human D3 dopamine receptor; D3R DiscoveRx beta-arrestin cells, luminescence, 90 min; hit rate 0.58% among 410,000; AID 652048; max activation, %; in the data active means max activation above about 30%; further: 0% is about no effect
# Target sequence (P35462 whole entry, looked up): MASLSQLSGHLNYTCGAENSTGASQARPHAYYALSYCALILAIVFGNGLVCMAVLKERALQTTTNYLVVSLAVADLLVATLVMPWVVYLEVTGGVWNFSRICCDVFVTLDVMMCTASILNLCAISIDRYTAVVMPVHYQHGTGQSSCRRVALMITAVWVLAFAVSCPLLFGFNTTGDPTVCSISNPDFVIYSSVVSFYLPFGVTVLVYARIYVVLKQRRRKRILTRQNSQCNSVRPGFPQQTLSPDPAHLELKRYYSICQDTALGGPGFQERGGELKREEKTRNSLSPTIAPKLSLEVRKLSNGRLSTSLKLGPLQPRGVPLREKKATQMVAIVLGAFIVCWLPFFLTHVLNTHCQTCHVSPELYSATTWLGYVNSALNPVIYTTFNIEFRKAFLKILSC
#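 Agonist-mode cell screen: cells plated at 1500/well and incubated overnight at 37 °C, then exposed to library compounds for 90 min at 37 °C. Detection reagent was added for 30–60 min at room temperature, and luminescence was read.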
# D3 antag – D3 dopamine receptor (human) antagonism. P35462. D3R cells, DiscoveRx beta-arrestin luminescence, antagonist mode; stronger effect = lower value. max response, negative = inhibition, %. hit rate 2.5% among 360,000; in the data active means max response below about -50%; inconclusive means no clear call, values can overlap the other calls; further: on the % scale 0 is the no-effect control and ±100 the full control effect
#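 Cells plated overnight at 1500 cells/well, then exposed to library compounds with dopamine controls for 90 minutes at 37 degrees C. DiscoveRx reagent added for 30–60 minutes at room temperature; luminescence read, quantitative HTS format.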
# Starred values were filed as active, the others as inactive; ? = inconclusive; . = no result shown; [ ] = another dose, or the depositor's remark. Shown are actives, neighbours in structure and some others; about 21% of the full set was active somewhere. Unless noted, the call rests on the fitted dose curve; in most records, active means well fitted inhibition curve with a large enough effect; inconclusive means small, poorly fitted or top-dose-only effect; inactive means flat fitted curve, though single readings scatter.
SMILES,TDP1 cell noCPT,IL1B secr inh,DT40 TDP1 CPT,ClpP mod,D3 ag,D3 antag
CCOc1ccc(CCN2C(=S)N([C@@H](CC(C)C)CN3CCCC3CN3C(=S)NC[C@@H]3Cc3ccc(O)cc3)C[C@@H]2Cc2ccccc2)cc1 (stereo partly specified),?,?,16µM*,2%,2,-10
CCOC(=O)C1CCN(C(=O)c2cc3cc4cc(OC)ccc4nc3o2)CC1,?,13,-22%,18µM*,0,1
COC(=O)[C@@]1(Cc2ccc(OC)cc2)[C@@H]2C(=CC(=O)[C@H]2CC(=O)C(=O)N(C)C)CN1C(=O)c1ccccc1,16µM*,-76*,-96%,1%,-26,23
CCOC(=O)c1sc2ncnc(N3CCN(C(=O)OCC)CC3)c2c1C,?,?,15µM*,-11%,1,84
NC(=O)c1nsc(C(=O)N(c2ccc(F)cc2)C(C(=O)NCC2CCCO2)c2c[nH]c3ccccc23)c1N (stereo unspecified),?,-60*,?,.,2,-10
COc1cccc(NC(=O)C2(C)CCN2C(=O)Cc2cccc3ccccc23)c1 (stereo unspecified),?,-8,?,1%,7,23
COc1ccc2[nH]c3c(=S)nc[nH]c3c2c1,?,-2,?,.,2,-56*
CCOC(=O)c1sc(-c2ccccn2)nc1C,1%,19,4%,1%,1,2
COc1ccc(S(=O)(=O)N2CCCCC2)cc1NC(=O)c1cnc(C)cn1,?,7,?,2%,4,43
O=c1[nH]c(CN(CCc2ccccc2)S(=O)(=O)c2ccc(Cl)cc2)nc2ccccc12,?,14,-4%,8%,6,-7
CC(C)CCNC(=O)C1CCC(CNS(=O)(=O)c2cccc3nsnc23)CC1 (stereo unspecified),?,-1,?,3%,1,-6
Cc1cc(N2CCN(c3ccccc3)CC2)nc(NCc2ccccc2)n1,16µM*,20,21µM*,-1%,-7,0
COc1ccc(-c2nc3scc(CCNC(=O)c4cccc(Br)c4)n3n2)cc1,26µM*,.,?,2%,7,.
Cc1[nH][nH]c(=O)c1C(c1ccc(O)c(Br)c1)c1c(C)[nH][nH]c1=O,?,-73*,-27%,-3%,5,-11
CS(=O)(=O)N1CCC2(CC1)CN(C(=O)Nc1ccccc1)C2,-6%,.,5%,.,.,.
CCc1nnc(NC(=O)c2cc(S(=O)(=O)N3CCOCC3)ccc2N2CCCCC2)s1,?,-70*,1%,.,-2,-1
CCOc1ccc(C(=O)Nc2ccc(OCc3cc(=O)n4cccc(C)c4n3)cc2)cc1,14%,.,8%,?,7,.
C=CCn1c(=NC(=O)c2sc3ccccc3c2Cl)sc2cc(S(N)(=O)=O)ccc21,?,-4,?,25µM*,8,3
CC(C)CNC(=O)CSc1ccc(Cl)cc1,10%,15,-5%,25µM*,11,5
O=C(Nc1cccc(Cl)c1)c1ccc2c(c1)CCN2S(=O)(=O)c1ccccc1,21µM*,.,13µM*,-7%,0,.
COc1ccccc1NC(=O)C1=C(C)Nc2nc(CCCO)nn2C1c1cccc(O)c1 (stereo unspecified),-16%,.,-2%,-1%,-8,.
COC(=O)C1=CO[C@@H](O[C@@H]2O[C@H](CO)[C@@H](O)[C@H](O)[C@H]2O)C2C(CO)=CCC12 (stereo partly specified),7%,1,-3%,0%,16,-16
COc1ccccc1Cc1c(-c2ccco2)nc2cc(C)c(Br)c(C)n12,23µM*,-26,?,-4%,-16,-107*
OB(O)c1cc2ccccc2o1,-16%,.,-9%,?,.,.
CN(CCO)c1c2c(nc3cc(-c4cccc(F)c4)nn13)CCCC2,21µM*,-25,?,-11%,-1,-1
SMILES,TDP1 cell noCPT,IL1B secr inh,DT40 TDP1 CPT,ClpP mod,D3 ag,D3 antag
COC(=O)c1sc(N2C(=O)C(O)=C(C(=O)c3ccc(C)o3)C2c2cccs2)nc1C (stereo unspecified),10%,11,3%,-4%,3,36
N#Cc1ccc(OCC(=O)Nc2nc(-c3cccnc3)cs2)cc1,-4%,53,-4%,-1%,3,-6
CCOC(=O)[C@@H]1[C@H]2COc3cc(OC)ccc3[C@H]2N2C(=O)N(c3cccc(F)c3)C(=O)[C@]12C,?,-4,?,-3%,-5,4
CSc1ncccc1C(=O)OCC(=O)Nc1nc(C)c(Cl)cc1Cl,-5%,27,-7%,-3%,8,15
CSc1ncccc1C(=O)N(C)CC(=O)Nc1ccc(Cl)c(C(F)(F)F)c1,?,-2,?,-1%,5,15
CCCCN(C)CCCNC(=O)C1(O)c2ccccc2NC(=O)N1c1ccc(Cl)cc1 (stereo unspecified),-3%,-8,-17%,-1%,0,3
Cc1ccc2c(=O)c(C(=O)c3ccccc3)cn(CC(=O)NCc3ccccc3)c2n1,?,.,?,-2%,27,.
COc1ccc(N2CCN(c3c4c(nc5nncn35)CCC4)CC2)cc1,8.2µM*,.,8.2µM*,-1%,9,.
Cc1cc(CNC(=O)CCN2Cc3cc(Cl)ccc3OC(C)C2)nn1C (stereo unspecified),-10%,.,-121%[9.04 µM],.,.,.
CCOC(=O)c1cc(-c2ccc(F)cc2)n(CCC(=O)NC2CCC(C)CC2)c1C (stereo unspecified),16µM*,.,?,3%,0,.
Cc1ccc(C)c(NC(=O)CCCn2nc(C)c3sc4ccccc4c3c2=O)c1,-25%,.,-17%,-2%,-3,.
Cc1onc(-c2ccccc2Cl)c1C(=O)Nc1cccc2cccnc12,4.1µM*,-20,9.2µM*,-1%,10,21
Cc1cccc(C)c1NS(=O)(=O)c1cc2c3c(c1)CC(=O)N3CCC2,21%,14,-24%,1%,-4,3
O=C(Nc1nnc(-c2ccncc2)o1)c1ccc(Br)s1,13µM*,50,15µM*,-4%,-1,9
CCCCCCNC(=O)CCc1c(C)nc2nc(-c3cc(OC)cc(OC)c3)nn2c1C,16µM*,.,?,-15%,8,.
COc1ccc(CNC(=O)C2CCN(S(=O)(=O)c3c(C)noc3/C=C/c3cccs3)CC2)cc1,-27%,.,-23%,-3%,11,.
O=C(C1CCCN(S(=O)(=O)c2cccc3nsnc23)C1)N1CCCCCC1 (stereo unspecified),?,11,-25%,2%,1,12
Cc1cc(C)n2nc(SCC(=O)Nc3ccc(O)cc3)nc2n1,-4%,18,2%,2%,1,-2
O=C(CCN1CCCC1)Nc1ccccc1,-11%,16,-14%,0%,-3,?
